Screening data: PubChem, National Center for Advancing Translational Sciences (NCATS)
This is a sample that favours compounds with a hit; in the whole collection about 3.2% have one here.
Tau fluor cs – counter-screen for tau fibril formation inhibitors; hit rate 0.93% among 280,000; Potency, µM (doses to about 57.7 µM), for the others: at the highest dose activity change, negative = decrease; tau K18 P301L Alexa594 fluorescence, heparin fibrillization; also: potency is read from the fitted curve at half-maximal effect; % is scaled to controls: 0 for no effect and ±100 for the full control effect; nearly all actives have a fitted effect of over 55% in size
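Human K18 P301L tau (15 uM unlabeled plus 0.24 uM Alexa 594-labeled, final) in 100 mM sodium acetate pH 7 was mixed with compound and 20 uM heparin and incubated 6 hr at 37 C.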
LMNA splice mod – modulators of lamin A splicing. Potency, µM (titrated, usually from 46.1 µM), for the others: at the highest dose ratio change, negative = inhibition, hits mostly inhibitors. hit rate 0.01% among 200,000. HeLa LMNA splicing GFP/RFP minigene ratio, 48 h; active = well fitted inhibition curve with a large enough effect in the signal ratio, with a control signal flat, not every such curve was filed as active; inconclusive = small, poorly fitted or top-dose-only effect, or effect the other way, or a change in a side signal; the % refers to the signal ratio; also: potency is read from the fitted curve at half-maximal effect; % is scaled to controls: 0 for no effect and ±100 for the full control effect
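S3 HeLa cells stably expressing lamin A-EGFP splicing minigene plus DsRed2, 600 cells/well, 48 h compound exposure at 37C. Laser-scanning cytometry; analysed as GFP (500-530 nm)/RFP (575-640 nm) total intensity ratio; 0.5% DMSO vehicle.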
KDM4E inh – inhibitors of human JMJD2E histone demethylase; B2RXH2; Potency, µM (titrated, usually from 57.1 µM), without a hit: top-dose activity change, negative = inhibition, most hits filed as inhibitors; hit rate 1.6% among 230,000; JMJD2E catalytic domain, FDH-coupled NADH fluorescence (FDH is formaldehyde dehydrogenase);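 also: potency is read from the fitted curve at half-maximal effect; 0% = wells with enzyme and -100% = buffer wells without enzyme; nearly all actives have a fitted effect of over 50% in size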
Target sequence (B2RXH2 1-337 limits assumed): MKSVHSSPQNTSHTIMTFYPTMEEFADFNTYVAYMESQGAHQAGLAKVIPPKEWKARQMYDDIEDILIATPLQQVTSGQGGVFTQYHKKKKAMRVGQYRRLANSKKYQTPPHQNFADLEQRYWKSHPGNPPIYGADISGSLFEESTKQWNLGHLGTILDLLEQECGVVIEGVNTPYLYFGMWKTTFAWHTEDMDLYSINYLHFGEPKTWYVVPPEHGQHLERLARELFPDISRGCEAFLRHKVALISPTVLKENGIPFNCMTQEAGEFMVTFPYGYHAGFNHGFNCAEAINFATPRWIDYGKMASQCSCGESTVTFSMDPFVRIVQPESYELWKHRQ
Tau FP inhib – tau fibrillization inhibition (FP) | P10636 | K18 P301L tau heparin fibrillization, Alexa594 FP, 6 h | AID 1468 | hit rate 0.39% among 280,000 | Potency, µM (top dose mostly 57.7 µM), inactives show at the top dose activity, negative = inhibition, hits mostly inhibitors; also: potency is read from the fitted curve at half-maximal effect; % is scaled to controls: 0 for no effect and ±100 for the full control effect; nearly all actives have a fitted effect of over 55% in size
Target sequence (P10636 561-689 P618L limits assumed): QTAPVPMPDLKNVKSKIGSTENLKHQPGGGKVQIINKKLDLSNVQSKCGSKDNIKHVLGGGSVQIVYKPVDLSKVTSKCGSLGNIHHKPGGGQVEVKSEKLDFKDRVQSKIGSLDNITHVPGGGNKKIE
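Human tau K18 […] P301L fragment, 15 uM unlabeled plus 0.24 uM Alexa 594-labeled tau (final), with compound and 20 uM heparin in 100 mM sodium acetate pH 7; 6 hr at 37 C, then Alexa 594 FP read.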
CBFb RUNX1 block – inhibitors of human CBF-beta and RUNX1 interaction. Q01196+Q13951. AlphaScreen CBFb-His/RUNX1-biotin binding, biochemical. Potency, µM (doses to about 59.8 µM), for the others: top-dose activity, negative = inhibition, usual class: inhibitors. 230,000 tested, under 10 active; also: % of control where 0% means no effect
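Inhibition was taken as any reduction in AlphaScreen signal from the CBF-beta–RUNX1 pair (His and biotin tags, 30 nM each), measured after compound (15 min) and bead (90 min) incubations at room temperature.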
Tau ThT inhib – tau fibrillization inhibition (ThT binding) | Potency, µM (titrated, usually from 57.4 µM), without a hit: at the highest dose activity, negative = inhibition, most hits filed as inhibitors | recombinant tau K18 P301L (four-repeat tau fragment), heparin-induced fibrillization, ThT fluorescence | hit rate 2.1% among 270,000 | AID 1460 | P10636; also: potency is read from the fitted curve at half-maximal effect; % is scaled to controls: 0 for no effect and ±100 for the full control effect; nearly all actives have a fitted effect of over 55% in size
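Tau K18 P301L fragment (15 uM unlabeled plus 0.24 uM Alexa 594-labeled) in 100 mM sodium acetate pH 7 with compound, fibrillization induced by 20 uM heparin for 6 hr at 37 C. Thioflavin T (30 uM) added, fluorescence read after 1 hr (ex 450, em 510 nm).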
Numbers without * were called inactive; u = inconclusive; x = no result given; ! = not confirmed by another sample; [ ] = another dose, or the depositor's remark. Unless noted, calls follow the shape of the dose curve; as a rule, active = well fitted curve in the direction sought with a large enough effect; inconclusive = small, poorly fitted or top-dose-only effect, or another doubt; inactive = no such curve, though single readings can be large; an effect the other way counts as inactive or inconclusive.

SMILES	Tau fluor cs	LMNA splice mod	KDM4E inh	Tau FP inhib	CBFb RUNX1 block	Tau ThT inhib
Cc1[nH]n(S(=O)(=O)Cc2ccccc2)c(=O)c1N=Nc1ccccc1Cl	-22%	7%[9.22 µM]	7%	11%	u	16µM*
Cc1ccc(S(=O)(=O)NCC(=O)N/N=C/c2ccc(Cl)cc2Cl)cc1	-29%	u	-4%	-6%	5%	-7%
COc1ccc(Nc2c(-c3ccc(C)cc3)nc3cnccn23)cc1	u	2%[46 µM]	-8%	16%	u	-17%
CCN(CC)S(=O)(=O)c1ccc(N/N=C/c2ccc(O)cc2)nc1	u	x	u	u	0%	u
COc1cccc(/C=N/NC(=O)c2ccc(-c3ccccc3)cc2)c1O	-29%	u	u	2%	-3%	u
NC(=O)c1c(NC(=O)c2cc(-c3ccc(F)cc3)on2)sc2c1CCCC2	-22%	x	x	u	x	32µM*
O=[N+]([O-])c1ccc(N/N=C/c2cccc(O)c2O)c(S(=O)(=O)N2CCOCC2)c1	u	-20%[46 µM]	14µM*	0%	-24%	u
Cc1cc(C)c(NC(=O)Cn2c(=O)n(CC(=O)NCCc3ccccc3)c(=O)c3ccccc32)c(C)c1	4%	x	x	u	x	12%
O=C(Cn1cnc2onc(-c3ccc(F)cc3)c2c1=O)N1CCN(c2ccccc2F)CC1	u	-15%[46 µM]	x	u	x	-14%
COc1ccc(C(=O)Nc2nc3c(s2)Cc2cc(OC)ccc2-3)cc1	4µM*[quencher]	-2%	-6%	-7%	-18%	2µM*
S=C(Nc1ccc2nc(-c3ccccn3)c(-c3ccccn3)nc2c1)N1CCOCC1	u	14%[9.22 µM]	u	u	u	13µM*
CCOC(=O)c1sc2cc([N+](=O)[O-])cc(SCC(=O)OC)c2c1N	u	-12%	-21%	-9%	u	7.1µM*
CC(C)Nc1nnc(SCC(=O)Nc2ccc3c(c2)C(=O)c2ccccc2C3=O)s1	13µM*[quencher]	u	3%	14%	-24%	10µM*
Cc1cccc(Cc2c(C)nc3nc(SCc4ccccc4F)nn3c2C)c1	-3%	-8%[46 µM]	x	5%	x	-10%
BrC(=C\c1ccccc1)/C=N/N1CCN(c2ccccc2)CC1	u	x	-4%	u	-2%	20µM*
O=C(/C=C/c1cccs1)Nc1nc(-c2ccccc2)cs1	u	u	-25%	u	25%	-6%
COc1ccc(OC)c(/C=N/N(C)c2ccccc2)c1	11µM*[quencher]	3%	3%	5%	-25%	13µM*
N[C@H](C(=O)N[C@@H]1C(=O)N2C(C(=O)O)=C(Cl)CS[C@@H]12)c1ccccc1	x	u	14µM*!	x	-8%[21.7 µM]	x
CCCC(=Nc1ccc(N)cc1)C1=C(O)C(C(=O)OC)C(C)(C)CC1=O (stereo unspecified)	7.1µM*[quencher]	19%	u	14µM*	-9%	7.9µM*
COc1cc(O)c(C(C)=O)c(OC)c1	-20%	-6%	2%	-7%	x	-3%
COCCCN1C(=O)c2ccccc2CC1(C)C(=O)NC1CCCCC1 (stereo unspecified)	-2%	x	x	-3%	x	0%
Cn1c(N)c(C(=O)COC(=O)c2cc(-c3ccccc3)nc3ccccc23)c(=O)n(C)c1=O	u	x	-2%	u	4%	-12%
CCOc1ccc(C(=O)Nc2ccc3c(c2)OCO3)cc1OCC	-4%	-6%	9%	3%	1%	-10%
O=C1C(Cl)=C(N2CCOCC2)C(=O)N1c1ccccc1Cl	u	2%	3%	20µM*	3%	14µM*
Cc1ccc(Cl)cc1Nc1nc(-c2sc(NC(=O)c3ccco3)nc2C)cs1	u	u	25µM*	-1%	-6%	u
SMILES	Tau fluor cs	LMNA splice mod	KDM4E inh	Tau FP inhib	CBFb RUNX1 block	Tau ThT inhib
Cc1ccc(NC(=O)c2oc3ccc(S(=O)(=O)N4CCCCC4)cc3c2C)c(C)c1	4%	10%[46 µM]	x	1%	x	8%
CCc1nn2c(-c3ccco3)ccnc2c1-c1ccc(F)cc1	-22%	x	x	-16%	x	u
CCCC(C)C(=O)Nc1nc(C)c(-c2csc(Nc3cc(Cl)ccc3C)n2)s1 (stereo unspecified)	u	u	-8%	7%	-30%	u
N#C/C(=C(/O)c1cc2ccccc2o1)c1nc2ccccc2s1	u	x	3%	u	5%	6.3µM*
CC(CNC(=O)c1ccc2nc(CCc3ccccc3)oc2c1)c1ccccc1 (stereo unspecified)	-5%	-7%[46 µM]	x	-3%	x	-10%
O=[N+]([O-])c1ccc(/C=C/c2ccc3ccccc3n2)cc1	-10%	x	-5%	12%	-14%	u
CC(=O)OCC(=O)Nc1ccc(SC(F)F)cc1	-7%	x	2%	-4%	-18%	-10%
CCOP(=O)(OCC)C(NC(=O)c1cc([N+](=O)[O-])cc([N+](=O)[O-])c1)C(F)(F)F (stereo unspecified)	u	x	-7%	u	-12%	25µM*
CCOC(=O)N1CCN(c2ncnc3c2[nH]c2ccc(OC)cc23)CC1	-29%	u	u	3%	1%	8.9µM*
O=c1cc(-c2ccc([N+](=O)[O-])cc2)nc2cc(-c3ccc(F)cc3)[nH]n12	u	-7%	5%	13%	-8%	10µM*
Cc1ccc(C2C(C#N)=C(N)SC(N)=C2C#N)cc1	u	8%	u	-8%	8%	u
COc1ccc2nc(/N=C/c3c(C)[nH]n(-c4ccc(C)cc4C)c3=O)sc2c1	-18%	-12%	-3%	u	-26%	u
CCOc1ccc(/C=N/NC(=O)Cc2csc(Nc3cccc(C(F)(F)F)c3)n2)c(OCC)c1	u	u	-4%	u	-1%	-1%
